# Screens as filed in PubChem.
# Sampled rows, rich in hits. Any-hit rate of the full collection: about 19%.
# HT1080-NT tox – qHTS for induction of synthetic lethality in tumor cells producing 2HG: qHTS for the HT-1080-NT fibrosarcoma cell line; 1.6% of 360,000 active; Potency, µM (doses to about 46.1 µM), for inactives: top-dose activity, negative = less viability, hits mostly cytotoxic; HT-1080-NT fibrosarcoma viability, CellTiter-Glo ATP luminescence, 48 h;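 also: NT is the 2HG producing partner of a matched IDH1 knockdown line; potency is read from the fitted curve at half-maximal effect; 0% = DMSO-treated cells and -100% = media-only wells without cells; nearly all actives have a fitted effect of over 55% in size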
#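 Luminescent CellTiter-Glo readout after 48 hours of compound exposure at 37 degrees C defined viability of HT-1080-NT cells. Activity was normalized to DMSO wells and cell-free media wells; concentration-response curves were fitted and assigned curve classes.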
# DT40 TDP1 no CPT – qHTS for Inhibitors of human tyrosyl-DNA phosphodiesterase 1 (TDP1): qHTS in cells in absence of CPT. AID 686978, 2013. DT40 Tdp1-/- hTDP1 cells, no CPT, ATP luminescence, 48 h. Potency, µM (top dose mostly 46.2 µM), inactives show at the highest dose activity change, negative = growth inhibition, hits mostly inhibitors. 15% of 420,000 active; also: potency is read from the fitted curve at half-maximal effect; nearly all actives have a fitted effect of over 55% in size
#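 Stably hTDP1-transfected Tdp1-null chicken DT40 cells were treated with library compounds minus camptothecin and grown for at least 48 hr at 37 °C, after which cellular ATP was quantified by luminescence.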
# IL-1B inflam inh – qHTS for Inhibitors of Inflammasome Signaling: IL-1-beta AlphaLISA Primary Screen; activity change, % at 57.5 µM; 4.7% of 360,000 active; THP-1 LPS/ATP IL-1B secretion, AlphaLISA, 16 h; hits give low values; in the data active = activity change below about -50%; inconclusive = mostly about -30% to -49%
#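 THP-1 cells pretreated 1 hr with compounds (up to 57.5 uM final), then stimulated with LPS (250 ng/mL final) plus ATP (1.25 mM final); secreted IL-1B measured by AlphaLISA after 16 hr, decreased signal indicating inhibition.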
# ELG1 repair inh – qHTS screen for small molecules that inhibit ELG1-dependent DNA repair in human embryonic kidney (HEK293T) cells expressing luciferase-tagged ELG1; 2.3% of 330,000 active; Potency, µM (doses to about 46.1 µM), for inactives: top-dose activity change, negative = inhibition, hits mostly inhibitors; HEK293T ELG1-luciferase reporter, luminescence, 16 h; DNA damage induced by 5-fluorouridine; AID 504467, 2011; also: potency is read from the fitted curve at half-maximal effect; nearly all actives have a fitted effect of over 55% in size
#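 Cells (2,000 per well) received 5-fluorouridine plus test compound or DMSO and were incubated 16 hr at 37 °C, 5% CO2. Luciferase activity was read by luminescence 30 min after ONE-Glo addition; signal suppression marked inhibition of damage-induced ELG1 function.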
# HT1080 IDH1KD tx – qHTS for induction of synthetic lethality in tumor cells producing 2HG: qHTS for the HT-1080-IDH1KD cell line; 2% of 360,000 active; Potency, µM (highest dose often 46.1 µM), for the others: top-dose activity, negative = toxicity, usual class: cytotoxic; HT-1080 IDH1 knockdown viability, ATP luminescence, 48 h;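 also: potency is read from the fitted curve at half-maximal effect; 0% = DMSO wells and -100% = cell-free medium wells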
#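 Assay cells: HT-1080 with IDH1 knockdown, 750 per well, RPMI/5% FBS. Exposure: 48 h at 37 °C following 2 h pre-incubation. Read: CellTiter-Glo luminescence; fitted concentration-response, curve class assigned.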
# DT40 TDP1 CPT – qHTS for Inhibitors of human tyrosyl-DNA phosphodiesterase 1 (TDP1): qHTS in cells in presence of CPT; 12% of 420,000 active; AID 686979, 2013; Potency, µM (series often up to 46.2 µM), for inactives: at the top dose activity change, negative = growth inhibition, usual class: inhibitors; chicken DT40 Tdp1-/-;hTDP1 cells + 20 nM CPT, ATP luminescence, 48 h; also: potency is read from the fitted curve at half-maximal effect; nearly all actives have a fitted effect of over 55% in size
#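 Cell growth measured by CellTiter-Glo luminescence after a minimum 48 h, 37 C compound exposure with 20 nM CPT in Tdp1-knockout DT40 cells stably expressing hTDP1, seeded 400/well; qHTS titration format.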
# * hit, by the source's call; ? = inconclusive; / = no result shown. Unless noted, calls follow the shape of the dose curve; as a rule, active = well fitted curve in the direction sought with a large enough effect; inconclusive = small, poorly fitted or top-dose-only effect, or another doubt; inactive = no such curve, though single readings can be large; an effect the other way counts as inactive or inconclusive. Unless noted, % is scaled to controls: 0 for no effect and ±100 for the full control effect.
SMILES,HT1080-NT tox,DT40 TDP1 no CPT,IL-1B inflam inh,ELG1 repair inh,HT1080 IDH1KD tx,DT40 TDP1 CPT
C=C1CCN([C@H](C(=O)NCc2ccc(Cl)cc2)C(C)C)S(=O)(=O)c2ccccc21,11%,-10%,17,4%,4%,12%
O=[N+]([O-])c1cc(-c2nc(-c3ccco3)no2)ccc1NCc1ccccc1,/,?,/,/,/,-1%
CC(C)CCN1C(Nc2ccccc2)=NC[C@@H]1C,7%,?,11,-17%,4%,-22%
Cc1cc(C)cc(N(C)S(=O)(=O)c2nnc(NC(=O)COc3ccc(Cl)cc3)s2)c1,/,-11%,/,/,/,-13%
COc1ccc(CCC(C)NCc2cccc(Br)c2)cc1 (stereo not drawn),-10%,?,-20,2%,-10%,?
COc1ccc(C(CNC(=O)c2cccc(S(=O)(=O)Nc3ccccc3OC)c2)N2CCCC2)cc1 (stereo not drawn),-2%,?,?,-5%,-2%,?
COc1ccc(NC(=O)CCS(=O)(=O)c2cc(Br)cc3c2N(C(C)=O)CC3)c(OC)c1,/,-9%,/,/,/,-22%
CN(Cc1ccccc1)S(=O)(=O)c1nnc(NC(=O)c2cccc(Cl)c2)s1,/,13µM*,/,/,/,15µM*
Cc1ccc(C)c(N2CCN(C(=O)C3CCCN(Cc4nc(-c5cccc(Cl)c5)oc4C)C3)CC2)c1 (stereo not drawn),/,-7%,/,/,/,?
CC(=O)OC1CCC2(C)C(CCC3C2CC(=NO)C2(C)C(C(C)OC(C)=O)CCC32)C1 (stereo not drawn),-5%,18µM*,-24,/,6%,15µM*
Fc1ccc(-c2csc3ncnc(Cl)c23)cc1,6%,?,-7,12%,3%,?
COc1cccc(OCC(O)CN2CCN(C)CC2)c1 (stereo not drawn),25%,-5%,-18,-1%,25%,1%
COc1ccc(OCc2cc(C(=O)N3CCC(OC)CC3)no2)c2ccccc12,-7%,15µM*,13,?,4%,23µM*
COc1ccc(CCNC(=O)CSc2nnc(-c3ccc(C)cc3)c(-c3ccc(C)cc3)n2)cc1OC,/,16µM*,/,/,/,?
O=C(Nc1cccc(S(=O)(=O)N2CCOCC2)c1)C1COc2ccccc2O1 (stereo not drawn),2%,?,-4,13%,12%,-27%
CCOC(=O)C1CCCN(C(=O)c2cc(S(=O)(=O)Nc3ccccc3OC)ccc2C)C1 (stereo not drawn),4%,?,-3,-14%,-4%,-23%
Cc1ccc(NC(=O)c2oc3ccc(S(=O)(=O)N4CCCCCC4)cc3c2C)c(C)c1,/,-22%,/,/,/,-24%
CC1CCc2cc(F)ccc2N1S(=O)(=O)c1ccc(Cl)nc1 (stereo not drawn),-13%,?,0,?,?,15µM*
CCC(=O)Nc1ccc(CC)cc1-c1nc2ccccc2n(CC(=O)Nc2cccc(Cl)c2)c1=O,/,?,/,/,/,21µM*
COc1ccc(CCCc2nnc(SCC(=O)N/N=C\c3ccc(O)c(OC)c3)o2)cc1C,-12%,?,-25,-15%,-20%,15µM*
Cc1ccccc1C(=O)NC(C(=O)Nc1nc2c(s1)CCCC2)C(C)C (stereo not drawn),-5%,26µM*,-12,21µM*,-2%,26µM*
Cc1cc(S(=O)(=O)c2ccc(Cl)cc2)nc(S(=O)(=O)c2ccc(Cl)cc2)c1C#N,?,0.65µM*,-103*,/,6.5µM*,0.65µM*
Cc1cc([N+](=O)[O-])ccc1NC(=O)Nc1ccc(F)cc1F,16%,4.6µM*,-82*,0%,14%,5.2µM*
C[C@]12c3[nH]c4cc(-c5ccco5)ccc4c3CCN1C(=O)[C@@H](CC(=O)NCc1ccco1)C[C@@H]2C(=O)N1CCCCC1,-23%,?,?,?,-27%,?
Cc1ccc(NC(=S)Nc2cccnc2)c(S(=O)(=O)N2CCCCC2)c1,?,16µM*,-4,?,?,23µM*
SMILES,HT1080-NT tox,DT40 TDP1 no CPT,IL-1B inflam inh,ELG1 repair inh,HT1080 IDH1KD tx,DT40 TDP1 CPT
CCOc1ccccc1C1NC(c2ccc3c(c2)OCO3)=CC(c2ccccc2O)N1 (stereo not drawn),/,14µM*,/,/,/,11µM*
CCOc1ccc(N=c2scc(-c3ccc(OC)cc3)n2CCO)cc1,-23%,?,?,10µM*,-16%,9.2µM*
CCC(=O)Nc1nc2c(OC)ccc(OC)c2s1,-3%,-8%,-20,-6%,-1%,2%
O=[N+]([O-])c1ccc(N2CCN(CCOc3nonc3-c3ccccc3)CC2)c(Cl)c1,-4%,?,-4,-7%,-14%,29µM*
Cc1ccc(CN2CC(C(=O)N3CCN(c4ccccc4Cl)CC3)CC2=O)cc1 (stereo not drawn),5%,?,-58*,?,6%,?
Cc1ccc(Nc2nc(=O)c3cccnc3s2)cc1,-26%,-18%,30,?,?,-10%
OC(c1cccc(Cl)c1)c1nc(/C=C/c2ccc(C(F)(F)F)cc2)cs1 (stereo not drawn),?,?,0,/,?,23µM*
CN(CC(=O)Nc1cccc(F)c1)C(=O)c1ccccc1Sc1ccccc1C#N,0%,?,-21,16µM*,0%,?
COC1=CC(=O)C(OC)=C(OC)C1=O,-8%,1.2µM*,-102*,/,?,0.73µM*
COc1ccc(S(=O)(=O)N2CCOC23CCN(S(=O)(=O)c2cc(C)ccc2OC)CC3)cc1,-1%,-19%,10,-3%,-3%,-30%
